# Data from PubChem BioAssay AID1554 (Broad Institute, 2009).
# The whole screen tested about 300,000 compounds, of which about 520 (0.17%) were called active. Rule as the data show it: active = inhibition above about 50%; inconclusive = no clear call, values can overlap the other calls; inactive = below that. Many of the other results were omitted from the sample, so actives are more common in it than they were.
# Assay: PubChem AID 1554
# Conditions: BJeLR (HRASV12) viability, CellTiter-Glo ATP luminescence, 48 h; hits give high values; concentration not given here
row,Structure (SMILES),inhibition
1,O=C(/C=C/c1ccco1)Nc1cccc(-c2nc3ccccc3[nH]2)c1,-10.7% (inactive)
2,COc1ccc(CCNC(=O)COC(=O)Cc2cc(OC)c(OC)c(OC)c2)cc1,0.941% (inactive)
3,O=C(Oc1ccc(Br)cc1)c1cccnc1,-11.9% (inactive)
4,COc1ccc(N2CCN(C(C)=C3C(=O)c4ccccc4C3=O)CC2)cc1,2.27% (inactive)
5,Cc1nnc(NC(=O)/C=C/c2ccco2)s1,2.63% (inactive)
6,COC(=O)CCSc1cc([N+](=O)[O-])cc2c1c(C1OCCS1)nn2-c1ccccc1 (stereo unspecified),3.81% (inactive)
7,CC(NC(=O)CC1SC(N)=NC1=O)c1ccccc1 (stereo unspecified),4.16% (inactive)
8,O=C(NCc1ccc2c(c1)OCO2)c1cc2c(s1)CS(=O)(=O)C2,5.68% (inactive)
9,CCOc1ccc(C(CC(=O)O)n2cnnn2)cc1OC (stereo unspecified),-0.928% (inactive)
10,COC(=O)c1ccc(COC(=O)c2c(C)nn(Cc3ccccc3Cl)c2Cl)o1,-0.748% (inactive)
11,Cc1ccc(Cn2cc(C(=O)NN)c(=O)c3ccc(F)cc32)cc1,-4.45% (inactive)
12,CC1(C)CC(=O)C=C(N2CCCC2)C1,0.434% (inactive)
13,O=C(NNC(=O)c1ccccc1[N+](=O)[O-])Nc1ccccc1C(F)(F)F,1.35% (inactive)
14,N#C/C(=C(\O)C(F)(F)F)c1nnc2n1CCCCC2,-1.07% (inactive)
15,CC1(C)O[C@H]2CC(=O)OCC23[C@H]2CC[C@@]4(C)[C@H](c5ccoc5)OC(=O)[C@H]5O[C@]54[C@]2(C)C(=O)C[C@@H]13 (stereo partly specified),4.22% (inactive)
16,CC1(C)CC(N2CCN(C(c3ccccc3)c3ccccc3)CC2)=CC(=[N+]2CCCCC2)C1,70.6% (active)
17,O=C(Nc1ccc(C(=O)O)cc1)/C(=C\c1ccccc1)NC(=O)c1ccc(Br)cc1,-0.97% (inactive)
18,Cc1ccc(CN2CCNC(=O)C2CC(=O)NCc2csc(C(C)C)n2)cc1 (stereo unspecified),-3.33% (inactive)
19,COc1ccc(C(=O)O)cc1S(=O)(=O)NCc1cccnc1,4.17% (inactive)
20,COc1c(C(=O)N2CCCC2)ccc2ccccc12,-16.2% (inactive)
21,Cc1ccc(OC(=O)c2cncc(Br)c2)c(C)c1,-5.3% (inactive)
